Each structure is given as a SMILES string. Records with an inconclusive call do not appear. Calls of active or inactive are those of the source. How the source made its calls: active means hit-call score of the fitted dose curve at least 0.9, where 1 is the maximum; inconclusive means response in the unintended direction; inactive means score below 0.9.

This is an account of results in PubChem BioAssay (EPA / NIEHS).

The target of this assay is human CYP1A1, CYP1A1 (gene 1543) (UniProt P04798). Description: NVS_ADME_hCYP1A1: NovaScreen (NVS) CYP450-related Enzyme Activity (ADME) Assay for human CYP1A1 (AID 2283100). The procedure: NVS_ADME_hCYP1A1 is a biochemical, single-readout assay that uses extracted gene-proteins in a cell-free assay. Measurements were taken 1 hour after chemical dosing in a 96-well plate.NVS_ADME_hCYP1A1 is one of one assay component(s) measured or calculated from the NVS_ADME_hCYP1A1 assay. It is designed to make measurements of enzyme activity, a form of enzyme reporter, as detected with fluorescence intensity signals by Fluorescence technology.Data from the assay component NVS_ADME_hCYP1A1 was analyzed into 1 assay endpoint. This assay endpoint, NVS_ADME_hCYP1A1, was analyzed in the positive analysis fitting direction relative to Acetonitrile as the negative control and baseline of activity. Using a type of enzyme reporter, loss-of-signal activity can be used to understand changes in the enzymatic activity as they relate to the gene CYP1A1. Furthermore, this assay endpoint can be referred to as a primary readout, because this assay has produced multiple assay endpoints where this one serves a enzymatic activity function. To generalize the intended target to other relatable targets, this assay endpoint is annotated to the cyp intended target family, where the subfamily is xenobiotic metabolism.
human CYP1A1, CYP1A1 (gene 1543), sequence (P04798 whole entry, looked up): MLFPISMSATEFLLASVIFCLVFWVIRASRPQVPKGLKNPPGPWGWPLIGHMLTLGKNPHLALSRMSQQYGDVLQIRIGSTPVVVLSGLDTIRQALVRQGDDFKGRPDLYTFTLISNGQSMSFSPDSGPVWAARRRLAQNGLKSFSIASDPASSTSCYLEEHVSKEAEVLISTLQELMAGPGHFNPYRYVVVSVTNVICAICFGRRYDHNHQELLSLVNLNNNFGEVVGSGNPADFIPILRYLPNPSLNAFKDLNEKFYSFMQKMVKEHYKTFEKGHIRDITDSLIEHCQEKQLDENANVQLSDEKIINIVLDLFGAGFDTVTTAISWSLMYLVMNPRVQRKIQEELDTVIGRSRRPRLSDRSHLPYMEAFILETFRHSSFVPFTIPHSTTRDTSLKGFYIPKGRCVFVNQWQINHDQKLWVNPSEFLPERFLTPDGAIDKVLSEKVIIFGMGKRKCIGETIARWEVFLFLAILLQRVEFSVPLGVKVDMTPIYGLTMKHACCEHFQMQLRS
Binding assays used specific radioligands (tritiated, iodinated) with non-radioactive competitive displacement ligands in agonist or antagonist protocols (as indicated) and various reference compounds and inhibitors to titrate specific binding to receptors and transporters. Most enzyme assays (CYPs, kinases, phosphatases, proteases, HDACs) used recombinant protein and specific substrates (fluorescence mostly, some colorimetric and radioactive) and inhibitors, followed by a biochemical separation of substrate and product. All assays for the biochemical HTS were initially run in duplicate at a single concentration (10 uM for CYP450 assays and 25 uM for all others). Assay-chemical combinations meeting a pre-defined threshold (e.g., 30% inhibition and other criteria defined below) were then run in singleton concentration-response format with maximum concentration of 20 uM for CYPs and 50 uM for all others. Each assay was run with positive and negative controls, and concurrent controls on every plate. The follow-up (secondary) screen tested active chemical-pairs in concentration series, as well as a few additional assays not tested in the primary screen, some selected negative inactives, and several cases re-run in the concentration series for confirmatory purposes.
`CNc1cnn(-c2cccc(C(F)(F)F)c2)c(=O)c1Cl`: the AC50 is 6.11 µM (active).
In the case of `C[Si](Cn1cncn1)(c1ccc(F)cc1)c1ccc(F)cc1`, the concentration at half-maximal activity (AC50) was 3.27 µM (active).
On the same count and under the same terms, for `CSc1nc(NC(C)C)nc(NC(C)C)n1` the value was 6.84 µM (active); for `CCOP(=S)(OCC)Oc1ccc([N+](=O)[O-])cc1`, 3.28 µM (active); for `CCOP(=S)(OCC)Oc1ccc2c(C)c(Cl)c(=O)oc2c1`, 0.352 µM (active).
Regarding `CCOC(=O)CC(SP(=O)(OC)OC)C(=O)OCC` (stereo unspecified), the call was inactive.
As to `CCCOCC(=Nc1ccc(Cl)cc1C(F)(F)F)n1ccnc1`, the AC50 is 4.18 µM (active).
As for `C#CC(C)(C)NC(=O)c1cc(Cl)cc(Cl)c1`, the AC50 is 2.56 µM (active).
With `C=C(C)[C@H]1Cc2c(ccc3c2O[C@@H]2COc4cc(OC)c(OC)cc4[C@@H]2C3=O)O1`, the compound was called inactive.
As to `COc1ccc(C(=CC(=O)N2CCOCC2)c2ccc(Cl)cc2)cc1OC`, the AC50 is 6.61 µM (active).
As to `CCOP(=O)(NC(C)C)Oc1ccc(SC)c(C)c1` (stereo unspecified), the AC50 is 4.81 µM (active).

A word on the AC50: it is the concentration at which the activity in the assay is half-maximal.
